We go through 90 molecules from PubChem BioAssay AID1850 (Southern Research Specialized Biocontainment Screening …, 2009).

Hit rate of the full screen: of about 310,000 compounds, about 1,000 (0.32%) were called active. The list is a sample of the results. Results with a measured potency or affinity are listed apart. Unmarked numbers belong to inactive results. How the calls were made is not given here.

This assay is described as follows: Inhibition of PhoP regulon, Salmonella typhi GFP reporter cells, confirmation, 4 h (AID 1850).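 Further: 0% = induced wells with vehicle and 100% = uninduced wells.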 To be noted: Salmonella Typhi PhoP-promoter GFP reporter, fluorescence, at 50 µM, active compounds read high.
As a reminder, the inhibition is the change of the read-out against control, counted positive when it falls. Consider `Cc1ccc(-c2nnn(CC(=O)Nc3ccccc3N3CCOCC3)n2)cc1`, for which the inhibition was -3.19%.

For `COC(=O)C(O)(c1ccc(N(C)C(=O)OC(C)C)cc1)C(F)(F)F` (stereo not given), the inhibition is 0.83%.

Turning to `CCOc1ccc(S(=O)(=O)N(C)c2ccc(OCC(=O)NC3=NCCS3)cc2)cc1`, the inhibition was -20.3%.

Consider `O=C(Nc1cccnc1Cl)c1cc(-c2ccc(F)cc2)on1`, for which the inhibition was 5.5%.

With `CCN(CCn1cccn1)C(=O)c1cc(COc2ccc(F)c(F)c2)on1`, the inhibition is 6.34%.

Turning to `CCOC(=O)c1nc2c(=O)n(C)c(=O)n(C)c2n(C)c1=O`, the inhibition was 2.99%.

With `Cc1cccc(NC(=O)CSc2nnc(NC(=O)C3CC3)s2)c1C`, the inhibition is 3.53%.

`O=C(Cc1ccccc1)NNC(=O)c1cccs1`: the inhibition was 6.4%.

On to `O=C(Cc1ccc(Cl)cc1)NNC(=S)NC(=O)c1cccs1`, for which the inhibition is 11.9%.

In the case of `O=C(NC(=S)NNC(=O)c1ccco1)c1ccc(F)cc1`, the inhibition was 0.37%.

As to `O=C(NC(=S)NNC(=O)c1ccco1)c1ccccc1`, the inhibition is 21.3%.

Turning to `CC(=O)N1CCN(c2ccccc2NC(=O)Cc2ccc(Cl)cc2)CC1`, the inhibition was -3.34%.

For the molecule `COC(=O)C(Cc1ccc(O)cc1)NC(=O)CCNC(=O)c1ccco1` (stereo not given), the inhibition is -6.89%.

In the case of `CCCc1cc(CN(C)C(=O)CC2C(=O)NCCN2Cc2ccccc2C)[nH]n1` (stereo not given), the inhibition was -5.02%.

`CC(NS(=O)(=O)c1ccccc1)C(=O)NCc1ccco1` (stereo not given): the inhibition was 4.53%.

Turning to `COC(=O)c1cc(Nc2cc(C)c3c(O)cccc3n2)cc(C(=O)OC)c1`, the inhibition was -3.04%.

For `CC(=O)Nc1ccc(Nc2cc(C)c3ccccc3n2)cc1`, the inhibition was -5.65%.

Take `Cc1ccc(Nc2cc(C)c3ccc(O)cc3n2)cc1C`: the inhibition was 9.14%.

As for `COc1ccc(Nc2cc(C)c3ccccc3n2)cc1`, the inhibition is -2.31%.

In the case of `Cc1ccc(-c2cc(C(=O)OCC(=O)Nc3ncc(C(F)(F)F)cc3Cl)c3ccccc3n2)cc1`, the inhibition was -6.32%.

Take `O=C(CN1c2ccccc2S(=O)(=O)c2ccccc21)Nc1ccccc1F`: the inhibition is 2.92%.

Consider `CC(NC(=O)Cn1ncc(Cl)c(Cl)c1=O)C12CC3CC(CC(C3)C1)C2` (stereo not given), for which the inhibition was -18.9%.

Regarding `O=C(CN1C2=NCCCN2c2ccccc21)c1cccs1`, the inhibition is 9.76%.

In the case of `O=C(CN1C2=NCCN2c2ccccc21)c1ccc(Br)s1`, the inhibition is 13.2%.

Turning to `O=C(O)CN1C2=NCCCN2c2ccccc21`, the inhibition was -7.68%.

As for `O=C(CN1C2=NCCCN2c2ccccc21)c1ccc2c(c1)OCO2`, the inhibition was 28.1%.

For `CCOC(=O)Nc1cc(Br)c2c(c1)OCCO2`, the inhibition was 9.05%.

For `CCCC[C@@H]1C[C@H]1[C@@H](NC(=O)c1ccco1)c1ccc(C(=O)OC)cc1`, the inhibition was -1.55%.

Take `COc1ccc(CNC(=O)c2ccc3c(=O)n(-c4ccccc4)c(=O)[nH]c3c2)cc1`: the inhibition was 9.07%.

Consider `Cc1cccc2cc(CN(CCCO)C(=O)Nc3cccc(Cl)c3)c(=O)[nH]c12`, for which the inhibition was -2.46%.

With `C=CCNc1nc(C(=O)OCC(=O)c2ccc(Cl)cc2)cs1`, the inhibition is 0.24%.

In the case of `CS(=O)(=O)Nc1cccc(C2=NN(C(=O)c3ccc(F)cc3)C(c3cccs3)C2)c1` (stereo not given), the inhibition was -1.48%.

Consider `O=C1OCCN1/N=C/c1ccc([N+](=O)[O-])o1`, for which the inhibition is -7.99%.

With `O=C1C2C(C(=O)N1/N=C/c1ccc([N+](=O)[O-])o1)C1C=CC2C12CC2` (stereo not given), the inhibition was -7.07%.

For the molecule `O=C(c1cc(S(=O)(=O)N2CCOCC2)c(Cl)cc1Cl)N1CCCCC1`, the inhibition is -2.41%.

Take `OC(COc1ccccc1)CN(Cc1ccccc1)CC(O)COc1ccccc1` (stereo not given): the inhibition is -0.87%.

As to `CCOc1ccc(-c2cc(C)[n+](CCN3CCOCC3)c(-c3ccc(OCC)cc3)c2)cc1`, the inhibition is 8.34%.

`CCOc1ccc(-c2cc(C)[n+](CCO)c(-c3ccc(OCC)cc3)c2)cc1`: the inhibition was -1.61%.

For `COC(=O)COc1ccc(C(=O)Cn2c(NCCCO)nc3ccccc32)cc1`, the inhibition is 4.11%.

In the case of `Cc1ccc(C(=O)CCS(=O)(=O)c2ccc(Cl)cc2)cc1`, the inhibition is 2.23%.

`Cc1ccc(C(=O)CCS(=O)(=O)c2ccc(Br)cc2)cc1`: the inhibition is -6.22%.

`COc1ccc(CC(=O)Oc2ccc(C(C)C)cc2)cc1S(=O)(=O)N1CCOCC1`: the inhibition was 5.73%.

As to `Cc1ccc(S(=O)(=O)NN2C(=O)c3ccccc3NC2c2ccco2)cc1` (stereo not given), the inhibition is -0.11%.

Take `O=C(O)c1ccc2c(c1)N(Cc1ccccc1)C(=O)c1ccccc1S2=O` (stereo not given): the inhibition is -5.21%.

As for `COc1ccc(CSc2nnnn2Cc2ccccc2)cc1OC`, the inhibition is -8.33%.

In the case of `COC(=O)C1=CO[C@@H](OC2OC(CO)C(O)C(O)C2O)[C@@H]2C(CO)=CC[C@H]12` (stereo not given in full), the inhibition was -13%.

With `CN(C)C(=O)C12CCC(C)(C(=O)C1Br)C2(C)C` (stereo not given), the inhibition is 7.02%.

For `FC(F)(F)c1cc(CCN2C(=S)NC[C@@H]2CC2CCCCC2)cc(C(F)(F)F)c1`, the inhibition was -1.84%.

Turning to `NC1=NC[C@H](c2ccccc2)N1CCc1cccc(F)c1`, the inhibition is 12.6%.

As for `CCCC[C@@H]1CN=C(N)N1CCc1cc(C(F)(F)F)cc(C(F)(F)F)c1`, the inhibition was 11.5%.

In the case of `NC1=NC[C@H](Cc2ccccc2)N1CCc1cc(C(F)(F)F)cc(C(F)(F)F)c1`, the inhibition is -32.4%.

For the molecule `Cc1ccc(S(=O)(=O)N2CCCN(S(=O)(=O)c3ccc(C(F)(F)F)cc3)CC2)cc1`, the inhibition was -17.3%.

`Cc1nnc(N/N=C/c2c[nH]c3ccccc23)[nH]c1=O`: the inhibition is -1.2%.

`Cc1cc(=O)[nH]c(N/N=C/c2ccccn2)n1`: the inhibition is 18.1%.

As for `Clc1cnc(N/N=C/c2ccncc2)c(Cl)c1`, the inhibition was 1.77%.

Turning to `Cc1ccccc1C(=O)Nc1ccnn1C1CCN(CCCc2ccccc2)CC1`, the inhibition is -1.21%.

`CN(C)C(=O)c1sccc1Oc1ccc(F)cc1[N+](=O)[O-]`: the inhibition was 7.3%.

On to `COC(=O)c1sccc1Oc1ccc(F)cc1[N+](=O)[O-]`, for which the inhibition was 4.41%.

Turning to `COc1ccc(CSCC(=O)Nc2ccccc2SC)cc1`, the inhibition was 8.6%.

With `COc1cc2ncnc(NCCCN3CCOCC3)c2cc1OC`, the inhibition was -4.12%.

For `CN1CCC(OC(=O)c2ccccc2Cl)CC1`, the inhibition is -6.15%.

As to `COc1ccc(C(=O)OC2CCN(C)CC2)cc1`, the inhibition is 3.95%.

Take `CN1CCC(OC(=O)c2cccc(Cl)c2)CC1`: the inhibition was 4.43%.

Take `CN1CCC(OC(=O)c2ccccc2)CC1`: the inhibition was 8.65%.

As for `CCOC(=O)c1ncn2c1C(=O)OC2(C)C`, the inhibition is 6.54%.

`CCOc1ccccc1OCc1nn2c(-c3ccc(C)cc3)nnc2s1`: the inhibition is 3%.

Take `C#CCOCCOCCOCCNc1nc(N2CCN(C(=O)[C@H]([C@@H](C)CC)n3cc(CCCCN)nn3)CC2)nc(N2CCN(C(=O)[C@H]([C@@H](C)CC)n3cc(CCCN=C(N)N)nn3)CC2)n1`: the inhibition was -1.05%.

Take `C#CCOCCOCCOCCNc1nc(N2CCOCC2)nc(N2CCN(C(=O)CCCCCCCCCCNC(=O)[C@H](CO)n3cc(CCCCCN)nn3)CC2)n1`: the inhibition is -10.9%.

For `C#CCOCCOCCOCCNc1nc(N2CCN(C(=O)CCCCCCCCCCNC(=O)[C@H]([C@@H](C)CC)n3cc(CCCCCN)nn3)CC2)nc(N2CCN(C(=O)CCCCCCCCCCNC(=O)[C@H](CO)n3cc(CCCCCN)nn3)CC2)n1`, the inhibition was 9.35%.

For the molecule `C#CCOCCOCCOCCNc1nc(N2CCOCC2)nc(N2CCN(C(=O)CCCCCCCCCCNC(=O)[C@H]([C@@H](C)CC)n3cc(CCCCN=C(N)N)nn3)CC2)n1`, the inhibition was 5.04%.

On to `O=C(COC(=O)/C=C/c1ccc([N+](=O)[O-])cc1)NCc1ccccc1`, for which the inhibition is -8.81%.

As for `CCCCCCC(C)n1cc(C(C)=O)c(=O)n(C)c1=O` (stereo not given), the inhibition was -9.33%.

Take `CN(C)CCNC(=O)CCCNC(=O)Cn1cnc2sc3c(c2c1=O)CCCC3`: the inhibition is 12.2%.

For `Cc1ccc(-c2nn(C)c(=O)c3ccccc23)cc1S(=O)(=O)NCCO`, the inhibition is -2.47%.

Consider `COCC1=C(C(=O)OC(C)OC(=O)OC(C)C)N2C(=O)[C@@H](NC(=O)/C(=N\OC)c3csc(N)n3)[C@H]2SC1` (stereo not given in full), for which the inhibition is 15.8%.

For `CO/N=C(\C(=O)N[C@@H]1C(=O)N2C(C(=O)O)=C(COC(N)=O)CS[C@H]12)c1ccco1`, the inhibition was -2.22%.

On to `COc1ccc(OCC(=O)Nc2c3c(nn2-c2ccccc2)CS(=O)(=O)C3)cc1`, for which the inhibition is -4.09%.

For `CC1=NCCc2c1[nH]c1ccccc21`, the inhibition is 5.56%.

Consider `CCCC/C=C1\CCc2c([nH]c3ccccc23)C1=O`, for which the inhibition was 8.47%.

Take `O=C(CCS(=O)(=O)Cc1ccc(Cl)cc1)NCCc1ccccc1`: the inhibition is -1.47%.

With `CC1=C(C(=O)OC(C)C)C(c2ccc(C)o2)C(C(=O)OC(C)C)=C(C)N1`, the inhibition is 6.14%.

Turning to `COc1ccccc1CN1CC(C(=O)NC2CCCCC2)CC1=O` (stereo not given), the inhibition was 1.61%.

`Cc1ccc2oc(=O)c(/C=C(\O)C(C)(C)C)nc2c1`: the inhibition was -12.4%.

For the molecule `Cc1ccc(/C(O)=C/c2nc3ccccc3oc2=O)cc1`, the inhibition was -11.1%.

Take `CC(C)(C)/C(O)=C/c1nc2ccccc2oc1=O`: the inhibition is -3.78%.

With `Cc1ccc(/C(O)=C/c2nc3cc(C)ccc3oc2=O)cc1`, the inhibition is -48.6%.

`O=c1oc2ccc(Cl)cc2nc1/C=C(\O)c1ccco1`: the inhibition was -30.4%.

`CC(C)C/C(O)=C/c1nc2cc(Cl)ccc2oc1=O`: the inhibition is -18.3%.

Consider `COc1ccc(CNC(=O)CN2C(=O)c3ccccc3C2=O)cc1`, for which the inhibition was -5.61%.

As to `CC(=O)c1ccccc1OCCn1nc(C(=O)O)c2ccccc2c1=O`, the inhibition is 1.39%.
